This note sets out measurements from PubChem BioAssay (NCI).

Molecules are shown by their SMILES. About 83,000 compounds went through this panel and 20% of them were active in at least one assay; those are over-represented in the sample as a whole.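 Plates (96-well) were seeded with cells, treated with compound at one concentration, and incubated for 48 hours before percent growth was determined.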 The source made the active and inactive calls.

In this assay the test system is OVCAR-8 ovarian. Briefly: NCI-60 one-dose screen, 48 h (100 = growth as untreated, 0 = no growth, -100 = all killed). Conditions: 10 µM unless noted. The method, then:
Growth inhibition of the OVCAR-8 human tumor cell line is measured as a screen for anti-cancer activity. Cells are grown in 96 well plates and exposed to the test compound for 48 hours. Compounds are tested at a single concentration, which is 10^-5 M for most compounds. The reported endpoint is percent growth (GI% or GIPRCNT), where numbers from 0 - 100% represent growth inhibition, and numbers from -100% - 0 represent cell death. For example, a value of 40 represents 60% growth inhibition. A value of 0 means no net growth occurred over the course of the experiment. A value of -40 indicates 40% of cells at the beginning of the experiment died by the end of the experiment. A value of -100 means all cells are dead at the end of the experiment.
NCI-60 Human Tumor Cell Lines Screen was performed using the standard one-dose NCI protocol, which is described in more detail at https://dtp.cancer.gov/discovery_development/nci-60/default.htm.
Compounds with GIPRCNT values below 10 were considered active. Activity score was based on GIPRCNT using the following formula: […]
Score is 0 for GIPRCNT values of 100 or above, 50 for GIPRCNT values of 0, and 100 for GIPRCNT values of -100.
As to `Cc1nc(Nc2ccc(F)c(Cl)c2)sc1C(=O)O`, the growth is 14% (inactive). The figure for `CC(O)CN1CC(O)=C(c2nc3ccccc3s2)C1=N` (stereo not given) is 116% (inactive); for `COc1cc(/C=C/C(=O)c2cccnc2Nc2ccc(F)cc2)cc(OC)c1OC` it is 1.62% (active); for `CC(=O)c1cc2c(N)c(C(=O)Nc3cccc(F)c3C)sc2nc1C` it is 79.6% (inactive).

As to `Oc1cccc2ccc(N/N=C/c3cc(CN4CCOCC4)c(O)c4ncccc34)nc12`, the growth is 13% (inactive). The figure for `CC1SC(c2ccc(N(C)C)cc2)N(NC(=O)C(O)(c2ccccc2)c2ccccc2)C1=O` (stereo not given) is 77.4% (inactive). Turning to `Cc1nn(-c2ccc(F)cc2)c2ncnc(Nc3ccc(NC(=O)Nc4ccc(Cl)c(C(F)(F)F)c4)cc3)c12`, the growth was 35.4% (inactive). On to `COc1ccc(CN2c3ccccc3Sc3ccccc32)cc1O`, for which the growth is 22.1% (inactive).

For the molecule `COc1cc2c(cc1-c1c(C)noc1C)ncc1nc(C3CCOCC3)n([C@@H](C)COC(F)F)c12`, the growth is 45% (inactive).

On to `COc1ccc(CCNc2nc(SC)nc(-c3cccc([N+](=O)[O-])c3)c2C#N)cc1OC`, for which the growth was 61.6% (inactive). The figure for `N#CN1CC[C@H](C(=O)Nc2cc3cc(C(N)=O)ccc3cn2)C1` is 1.62% (active). The figure for `O=C(COc1cccc(/C=C2\CSc3ccccc3C2=O)c1)Nc1nccs1` is 31% (inactive). With `O=C(CCN1C(=O)/C(=C/c2ccc(Cl)cc2)SC1=S)NCCCN1CCOCC1` the figure was 92.4% (inactive); with `COc1ccc(-c2cc(-c3ccc(Nc4ccnc5cc(Cl)ccc45)cc3)nc(N3CCOCC3)n2)cc1`, 15.3% (inactive); with `Clc1ccc2c(NCCNc3nc(N4CCCCC4)nc4ccccc34)ccnc2c1`, -30.5% (active). As for `COc1ccc(CN2c3ccccc3Sc3ccccc32)c(C(F)(F)F)c1`, the growth is 31.1% (inactive). With `c1ccc(Cn2cc(-c3nc4ccccc4s3)c3cccnc32)cc1` the figure was 106% (inactive); with `O=C(Nc1cccc2[nH]c(C(F)(F)F)nc12)c1ccc(-n2cnnn2)cc1`, 89.4% (inactive). The figure for `CC/C=C\C[C@H]1C/C=C2/C(=O)C=C[C@H]2C/C=C\CCCC(=O)O1` is 0.796% (active). The figure for `COc1cccc(-c2nc3sccn3c2-c2ccnc(NCCCNS(=O)(=O)c3cccc(F)c3)c2)c1` is 14.4% (inactive); for `C=CC(=O)Nc1cccc(-c2nc(SC)nc(Nc3ccccc3OC)c2C#N)c1` it is 34.5% (inactive). Consider `Cc1nn(-c2cc(=O)[nH]c3ccccc23)c(N)c1C#N`, for which the growth was 99.2% (inactive). For `FC(F)(F)c1[nH]ncc1-c1nc2ccc3n[nH]c(C#Cc4cccnc4)c3c2c2c1CCCC2`, the growth is 45.5% (inactive).

Turning to `COc1ccc(-c2nnc(SCC(=O)c3ccc(Cl)cc3)o2)cc1`, the growth was 99% (inactive). The figure for `Cc1ccc(C2=NN3C(C2)c2cc(Br)ccc2OC32CCN(Cc3ccccc3)CC2)o1` (stereo not given) is 98.8% (inactive); for `COc1ccc(C2Nc3c(c(C(C)(C)C)nn3-c3ccccc3)C(=O)CS2)cc1` (stereo not given) it is 98.4% (inactive); for `CC1=NN(c2nc(-c3ccc(Cl)cc3)c(C#N)c(N3CCOCC3)n2)C(=O)C1` it is 99.3% (inactive). The figure for `COc1cccc2c1C(=O)c1c(O)c3c(c(O)c1C2=O)C[C@](O)(C(=O)CO)C[C@H]3O[C@@H]1C[C@@H](NC(=O)CCCCCN(C)C2(c3ccc(F)cc3)CC3CCC2C3)[C@H](O)[C@@H](C)O1` (stereo not given in full) is 21.5% (inactive); for `COc1ccc2cc(-c3nn(-c4ccc(C(=O)O)cc4)cc3CO)ccc2c1` it is 101% (inactive); for `COc1ccc(CN2c3ccccc3Oc3ccccc32)cc1O` it is 35.6% (inactive).

As to `O=C1c2cc3c(cc2-c2c1c1cc(F)c(F)cc1c(=O)n2CCCn1ccnc1)OCO3`, the growth is 12.1% (inactive). For `C=C1C(=O)O[C@H]2[C@H]1CC/C(COC(=O)NCc1ccc(OC)c(OC)c1)=C\CC[C@@]1(C)O[C@@H]21`, the growth is 47.9% (inactive). In the case of `O=C(/C=C/c1cccc(Cl)c1)c1ccc(O)c(CN2CCN(c3cc4c(cc3F)c(=O)c(C(=O)O)cn4C3CC3)CC2)c1`, the growth is 20.6% (inactive).

Turning to `CC1=CC(C)(C)Nc2ccc(Cc3ccc4c(c3)C(C)=CC(C)(C)N4)cc21`, the growth was 96.9% (inactive). With `CCNc1ncnc2c1cnn2C1CCCO1` (stereo not given) the figure was 115% (inactive); with `C=CC(=O)Nc1cccc(-c2nc(SC)nc(NCCc3ccc(OC)c(OC)c3)c2C#N)c1`, 30.7% (inactive); with `O=C1c2cc3c(cc2-c2c1c1ccc(F)cc1c(=O)n2C[C@H](O)[C@H](O)[C@H](O)CO)OCO3`, -3.45% (active). The figure for `C=CC(COC(c1ccccc1)(c1ccccc1)c1ccccc1)N(CC)CC` (stereo not given) is 77% (inactive). With `COc1cc2c(cc1O)CC[C@@H]1[C@@H]2CC[C@]2(C)[C@@H](NCCN(C)C)CC[C@@H]12` the figure was -79% (active). As for `Clc1ccc2c(NCCCCNc3nc(N4CCOCC4)nc4ccccc34)ccnc2c1`, the growth was 9.88% (active).
